The structures appear in SMILES notation. Results filed as inconclusive are left out. Calls of active or inactive are those of the source. Unless noted, the call rests on the fitted dose curve.

The nature of assay [1]: Nuclear factor erythroid 2-related factor 2/antioxidant responsive element (Nrf2/ARE) small molecule agonists: qHTS cell viability counter screen in human keratinocytes (AID 1919968; active means well fitted curve in the direction sought with a large enough effect in the repeat runs; an effect the other way counts as inactive or inconclusive; further: nearly all actives have a fitted effect of over 55% in size). Put shortly: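 In human HaCaT keratinocytes stably expressing an ARE-driven luciferase, compound exposure lasted 23 h at 37 C under 5% CO2. Viable cells are quantified with a protease-based fluorogenic reagent (CellTiter-Fluor) read 1 h after addition.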

A short description of assay [2]: Nuclear factor erythroid 2-related factor 2/antioxidant responsive element (Nrf2/ARE) small molecule agonists: luciferase reporter gene qHTS assay in human keratinocytes (AID 1919969). Further: nearly all actives have a fitted effect of over 35% in size. On the technique in general: In a reporter assay the amount or activity of a reporter protein is the signal.
Assay [3] deals with KiSS-1 receptor (Homo sapiens) (UniProt Q969F8). As to the kind of experiment: Human kisspeptin (KISS1R) small molecule agonists, calcium flux assay in KISS1R-HEK293 cells (AID 1920064; active means well fitted curve in the direction sought with a large enough effect in the repeat runs; an effect the other way counts as inactive or inconclusive). Put shortly: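 Concentration-response testing used 15 concentrations in triplicate on human KISS1R-expressing HEK293 cells. Calcium-dependent fluorescence (Ex/Em 480/540) was followed kinetically for 3 min after compound transfer.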
KiSS-1 receptor (Homo sapiens), sequence (Q969F8 whole entry, looked up): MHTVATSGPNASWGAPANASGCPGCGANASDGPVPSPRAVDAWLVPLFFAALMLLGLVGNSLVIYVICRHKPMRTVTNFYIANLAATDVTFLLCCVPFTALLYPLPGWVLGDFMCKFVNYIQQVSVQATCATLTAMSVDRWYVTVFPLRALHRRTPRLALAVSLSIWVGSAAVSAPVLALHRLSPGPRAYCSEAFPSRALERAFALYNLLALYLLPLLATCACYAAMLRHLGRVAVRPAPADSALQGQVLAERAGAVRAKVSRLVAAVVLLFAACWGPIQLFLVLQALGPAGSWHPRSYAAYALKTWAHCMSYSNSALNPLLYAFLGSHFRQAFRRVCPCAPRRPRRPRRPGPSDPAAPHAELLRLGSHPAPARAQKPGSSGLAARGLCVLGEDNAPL
(A change in cytosolic calcium serves as a functional read-out for many receptors and channels.)

Assay [4] in a line: p53 small molecule agonists, cell-based qHTS assay with human liver microsomes (AID 1963577).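 Further: p53 response element beta-lactamase reporter cells with liver microsomes plus NADPH.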 Put shortly:
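In this qHTS, p53 response-element beta-lactamase cells receive test compound together with a microsome/NADPH activating system (0.5 mg/mL final each) and are incubated 16 h at 37 C before LiveBLAzer fluorescence detection.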

The nature of assay [5]: p53 small molecule agonists, cell-based qHTS assay with rat liver microsomes (AID 1963578). Put shortly:
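Agonist mode in p53RE-bla reporter cells, with compounds co-incubated 16 h at 37 C alongside 0.5 mg/mL rat liver microsomes and 0.5 mg/mL NADPH (final), followed by a 2 h LiveBLAzer detection step.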
In general terms: Quantitative high-throughput screening tests each substance at several concentrations.

Assay [6] in a line: p53 small molecule agonists, cell-based qHTS assay with human liver microsomes: qHTS cell viability counter screen (AID 1963579). Further: nearly all actives have a fitted effect of over 45% in size. Put shortly: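 Metabolically activated exposure: compounds, human liver microsomes and NADPH (0.5 mg/mL final apiece) were added to p53RE-bla cells seeded 5 h earlier, left 16 h at 37 C, and then assessed for viability by CellTiter-Glo luminescence.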

A short description of assay [7]: p53 small molecule agonists, cell-based qHTS assay with rat liver microsomes: qHTS cell viability counter screen (AID 1963580). Further: nearly all actives have a fitted effect of over 45% in size. The method, boiled down:
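Counter screen for cytotoxicity under metabolic activation: rat liver microsomes and NADPH, 0.5 mg/mL final each, added with compounds to p53RE-bla HCT-116 cells; 16 h at 37 C, then ATP luminescence read.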

The nature of assay [8]: p53 small molecule agonists, cell-based qHTS assay: qHTS cell viability counter screen (AID 1963581). Further: nearly all actives have a fitted effect of over 45% in size. Further: potency means the concentration at half of the fitted maximal effect. The method, boiled down:
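Luminescence from CellTiter-Glo, reflecting ATP content, serves as the cytotoxicity measure; it is taken after the 2 h reporter substrate step in HCT-116 p53RE-bla cells dosed for 16 h at 37 C.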

Assay [9] is described as follows: p53 small molecule agonists, cell-based qHTS assay (AID 1963582; active means well fitted activation curve with a large enough effect in the signal ratio in the repeat runs, not every such curve was filed as active; the % refers to the signal ratio). Put shortly:
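After plating, p53RE-bla cells sat 5 h in the incubator; compounds or DMSO vehicle were pinned in; a 16 h incubation at 37 C followed; FRET substrate was added and, 2 h later at RT, fluorescence was measured.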

Assay [10] addresses 5-hydroxytryptamine receptor 2A (Homo sapiens) (UniProt P28223). As to the kind of experiment: 5-hydroxytryptamine receptor 2A (HTR2A) small molecule agonists, cell-based qHTS assay (AID 1963587). Further: nearly all actives have a fitted effect of over 30% in size. The method, boiled down: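 HTR2A-CHO cells, plated 18 h at 37 C/5% CO2, dye-loaded 1 h at 37 C; compounds in DMSO added by pin tool (agonist mode). Intracellular calcium flux read as kinetic fluorescence on FDSS over 2 min at 1 s intervals.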

The target in assay [11] is Muscarinic acetylcholine receptor M1 (Homo sapiens) (UniProt P11229). As to the kind of experiment: Cholinergic receptor muscarinic 1 (CHRM1) small molecule antagonists, cell-based qHTS assay (AID 1963588). Further: nearly all actives have a fitted effect of over 40% in size. The method, boiled down:
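Compounds were tested at 15 concentrations in three independent runs. Dye-loaded CHRM1-CHO cells were exposed 5 min at room temperature before stimulation by acetylcholine added at 50nM. Intracellular calcium was read kinetically on FDSS for 3 min.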

Assay [12] can be described thus: cAMP Responsive Elements (CRE) small molecule agonists, cell-based qHTS assay (AID 1963590). Put shortly: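 Compound exposure lasted 3 h at 37 C/5% CO2 in CRE-bla HEK 293T cells grown in assay medium with 10% dialyzed FBS and 25 mM HEPES. Reporter signal came from LiveBLAzer B/G FRET substrate, 2 h, room temperature.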
The nature of assay [13]: cAMP Responsive Elements (CRE) small molecule antagonists, cell-based qHTS assay (AID 1963591; active means well fitted inhibition curve with a large enough effect in the signal ratio in the repeat runs, not every such curve was filed as active; the % refers to the signal ratio). The method, boiled down: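 Stimulation used NKH477 at a final 0.25 uM for 3 h in compound-treated CRE-bla HEK293T cells, seeded 18 h beforehand. Reporter activity was measured with LiveBLAzer B/G FRET substrate after 2 h at room temperature.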
Assay [14] concerns the target Beta-2 adrenergic receptor (Homo sapiens) (UniProt P07550). Description: Adrenergic beta2 receptor (ADRB2) small molecule antagonists, cell-based qHTS assay (AID 1963592). Further: series mostly up to about 92 µM; nearly all actives have a fitted effect of over 50% in size. The method, boiled down:
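Assay format: CHO-ADRB2 cells, 18-20hr seeding at 37C/5% CO2, then compound plus 1nM isoproterenol agonist mix for 0.5hr RT. Homogeneous time-resolved fluorescence cAMP detection after 1hr, expressed as 665/615 nm ratio.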

For assay [15] the target is unchanged. As to the kind of experiment: Adrenergic beta2 receptor (ADRB2) small molecule agonists, cell-based qHTS assay (AID 1963593).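 Further: CHO cells stably overexpressing human ADRB2.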 The method, boiled down: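 CHO cells stably over-expressing ADRB2 were plated overnight at 37C, then dosed with compounds plus a stimulation mix containing 100uM IBMX and 25uM Ro-20-1724 for 0.5hr at room temperature. cAMP was measured by HTRF competition, 1hr.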

The target in assay [16] is D(2) dopamine receptor (Homo sapiens) (UniProt P14416). As to the kind of experiment: Dopamine D2 receptor (DRD2) small molecule agonists, cell-based qHTS assay (AID 1963594). Further: nearly all actives have a fitted effect of over 35% in size. The method, boiled down: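 HEK293 cells stably expressing DRD2 were cultured 24 h at 37 C, then given Ro20-1724 (0.1 mM final) and compounds for 10 min at room temperature. NKH477 (200nM) was then added for 30 min. cAMP was read by HTRF.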
D(2) dopamine receptor (Homo sapiens), sequence (P14416 whole entry, looked up): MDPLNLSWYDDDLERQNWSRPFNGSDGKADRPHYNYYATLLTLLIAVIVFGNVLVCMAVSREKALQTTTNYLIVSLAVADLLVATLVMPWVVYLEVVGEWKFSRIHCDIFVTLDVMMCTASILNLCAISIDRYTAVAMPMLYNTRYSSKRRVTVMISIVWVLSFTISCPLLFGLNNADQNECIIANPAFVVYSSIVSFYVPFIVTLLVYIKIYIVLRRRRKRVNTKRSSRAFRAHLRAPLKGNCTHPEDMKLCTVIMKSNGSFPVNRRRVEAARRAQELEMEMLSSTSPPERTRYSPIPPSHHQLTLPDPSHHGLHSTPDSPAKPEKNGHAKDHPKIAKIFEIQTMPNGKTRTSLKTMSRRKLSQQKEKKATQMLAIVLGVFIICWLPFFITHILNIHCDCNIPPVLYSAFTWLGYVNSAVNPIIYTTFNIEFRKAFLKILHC

For assay [17] the target is unchanged. As to the kind of experiment: Dopamine D2 receptor (DRD2) small molecule antagonists, cell-based qHTS assay (AID 1963595; active means well fitted inhibition curve with a large enough effect in the signal ratio in the repeat runs, with a control signal flat; the % refers to the signal ratio). Put shortly:
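HEK293 cells stably expressing DRD2, preincubated with 0.1 mM Ro20-1724 and compounds 10 min, were stimulated with 200 nM NKH477 plus 12 nM quinpirole for 30 min at room temperature; cAMP measured by HTRF (665/620 nm).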

Assay [18] concerns the target 5-hydroxytryptamine receptor 2A (Homo sapiens) (UniProt P28223). As to the kind of experiment: 5-hydroxytryptamine receptor 2A (HTR2A) small molecule antagonists, cell-based qHTS assay (AID 1963586). Further: nearly all actives have a fitted effect of over 45% in size. Put shortly: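 CHO cells stably expressing human HTR2A were plated for 18 h at 37 C, then loaded with calcium dye for 1 h. Compounds were preincubated 5 min at room temperature before DOI (4 nM solution) was added. Kinetic fluorescence was read for 3 min.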

Assay [19] concerns the target Muscarinic acetylcholine receptor M1 (Homo sapiens) (UniProt P11229). Description: Cholinergic receptor muscarinic 1 (CHRM1) small molecule agonists, cell-based qHTS assay (AID 1963589). Further: nearly all actives have a fitted effect of over 35% in size. Put shortly: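 Fluorescent calcium dye reports M1 activation in stably transfected CHO cells. Compounds, 15 concentrations, added after 1 h dye loading at 37 C; kinetic reading at 1 sec intervals.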

Assay [20] addresses Gonadotropin-releasing hormone receptor (Homo sapiens) (UniProt P30968). As to the kind of experiment: Human gonadotropin-releasing hormone receptor (GnRHR) small molecule agonists, calcium flux assay in GnRHR-HEK293 cells (AID 1920063). Further: nearly all actives have a fitted effect of over 35% in size. The method, boiled down: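 Intracellular calcium rise is the read-out: engineered human GnRHR HEK293 cells, dye-loaded, are exposed to DMSO-dissolved compounds and fluorescence at Ex/Em 480/540 is tracked for 3 min.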

Beta-2 adrenergic receptor (Homo sapiens), sequence (P07550 whole entry, looked up): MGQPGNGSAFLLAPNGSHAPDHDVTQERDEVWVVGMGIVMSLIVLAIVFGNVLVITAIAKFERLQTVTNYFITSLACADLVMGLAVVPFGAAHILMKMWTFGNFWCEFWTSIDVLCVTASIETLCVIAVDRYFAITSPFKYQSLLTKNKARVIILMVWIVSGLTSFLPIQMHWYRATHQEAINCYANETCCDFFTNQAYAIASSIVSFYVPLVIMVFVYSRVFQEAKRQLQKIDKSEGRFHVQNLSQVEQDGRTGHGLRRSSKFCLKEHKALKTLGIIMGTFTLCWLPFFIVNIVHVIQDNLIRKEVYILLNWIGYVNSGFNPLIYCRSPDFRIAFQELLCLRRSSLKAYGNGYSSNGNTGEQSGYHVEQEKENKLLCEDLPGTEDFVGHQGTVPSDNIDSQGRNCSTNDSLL
Muscarinic acetylcholine receptor M1 (Homo sapiens), sequence (P11229 whole entry, looked up): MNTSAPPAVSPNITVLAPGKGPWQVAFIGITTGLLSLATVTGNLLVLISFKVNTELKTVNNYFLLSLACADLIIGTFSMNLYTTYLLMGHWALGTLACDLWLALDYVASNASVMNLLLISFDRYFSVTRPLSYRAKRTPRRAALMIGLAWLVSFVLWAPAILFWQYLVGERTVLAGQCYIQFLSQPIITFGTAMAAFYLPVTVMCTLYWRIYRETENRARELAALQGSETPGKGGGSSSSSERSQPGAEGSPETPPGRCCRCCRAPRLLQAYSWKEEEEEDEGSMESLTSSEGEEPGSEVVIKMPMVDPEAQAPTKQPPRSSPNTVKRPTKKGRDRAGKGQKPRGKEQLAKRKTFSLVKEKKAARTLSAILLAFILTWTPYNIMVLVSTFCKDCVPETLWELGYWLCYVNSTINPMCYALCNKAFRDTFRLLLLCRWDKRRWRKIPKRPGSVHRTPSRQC
Gonadotropin-releasing hormone receptor (Homo sapiens), sequence (P30968 whole entry, looked up): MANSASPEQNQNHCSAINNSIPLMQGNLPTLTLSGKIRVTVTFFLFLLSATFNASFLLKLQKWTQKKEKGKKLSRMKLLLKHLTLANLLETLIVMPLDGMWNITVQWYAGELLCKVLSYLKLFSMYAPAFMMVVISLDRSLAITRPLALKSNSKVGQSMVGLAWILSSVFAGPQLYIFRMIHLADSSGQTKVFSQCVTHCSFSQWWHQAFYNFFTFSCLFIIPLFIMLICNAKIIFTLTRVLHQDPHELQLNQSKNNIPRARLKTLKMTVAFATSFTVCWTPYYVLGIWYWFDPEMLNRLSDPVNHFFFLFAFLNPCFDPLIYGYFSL
5-hydroxytryptamine receptor 2A (Homo sapiens), sequence (P28223 whole entry, looked up): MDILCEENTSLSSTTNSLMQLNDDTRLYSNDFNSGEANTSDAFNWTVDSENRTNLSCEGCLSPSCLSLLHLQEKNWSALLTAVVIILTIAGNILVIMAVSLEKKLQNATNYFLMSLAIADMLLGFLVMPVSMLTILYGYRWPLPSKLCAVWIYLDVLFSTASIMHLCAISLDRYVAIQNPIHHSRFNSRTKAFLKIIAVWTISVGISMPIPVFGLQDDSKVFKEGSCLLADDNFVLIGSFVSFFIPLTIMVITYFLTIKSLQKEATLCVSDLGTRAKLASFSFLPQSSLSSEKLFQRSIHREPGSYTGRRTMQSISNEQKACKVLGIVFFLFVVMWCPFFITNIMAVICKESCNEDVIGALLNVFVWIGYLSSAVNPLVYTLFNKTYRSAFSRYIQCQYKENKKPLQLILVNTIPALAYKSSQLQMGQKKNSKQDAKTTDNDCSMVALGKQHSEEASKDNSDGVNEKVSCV

Take `Cc1cccc(O)c1C`: the Potency entry in assay [1], in assay [2], in [3], in assay [4], in assay [5] and in [6] was “inactive” in each case. Moreover, the Potency result in assay [7], in [8], in assay [9], in [10], in assay [11] and in [12] was “inactive” in each case. Moreover, the Potency result in assay [13], in assay [14], in assay [15], in assay [16] and in assay [17] was “inactive” each time.

On to `COc1ccc(C(Cl)=C(c2ccc(OC)cc2)c2ccc(OC)cc2)cc1`, for which the Potency entry in [1], in assay [2], in assay [3], in assay [4], in assay [5] and in [6] was “inactive” in each case. In addition, the Potency result in [7], in assay [8], in [9], in assay [18], in assay [10] and in assay [11] was “inactive” each time. Further, the Potency result in assay [19], in assay [14], in [15], in assay [16] and in [17] was “inactive” throughout.

For the molecule `CCc1nc(N)nc(N)c1-c1ccc(Cl)cc1`, the Potency result in [1], in assay [2], in assay [3], in assay [4], in assay [5] and in assay [6] was “inactive” throughout. Besides, the Potency entry in assay [7], in assay [9], in assay [18], in assay [11], in assay [19] and in assay [12] was “inactive” throughout. Besides, the Potency entry in assay [13], in assay [14], in [16] and in [17] was “inactive” throughout. In addition, the Potency in assay [8] was 13.1 µM (active).

With `C#CCN(C)Cc1ccccc1`, the Potency result in [1], in [2], in [3], in assay [4], in [5] and in assay [6] was “inactive” throughout. The Potency result in [7], in [8], in assay [9], in assay [18], in [10] and in [11] was “inactive” throughout. The Potency result in assay [19], in [12], in assay [13], in assay [14], in [15] and in assay [17] was “inactive” throughout.

As to `Nc1ccn([C@H]2CC[C@@H](CO)O2)c(=O)n1`, the Potency entry in assay [1], in [2], in [3], in [4], in assay [5] and in assay [6] was “inactive” each time. The Potency entry in [7], in assay [8], in assay [9], in [18], in assay [10] and in assay [11] was “inactive” in each case. The Potency result in [19], in [12], in [13], in [14], in assay [15] and in assay [16] was “inactive” throughout. Besides, in [17], the Potency result was “inactive”.

Consider `NC=O`, for which the Potency result in [1], in [2], in [20], in assay [6], in assay [7] and in assay [8] was “inactive” in each case. Further, the Potency result in assay [10], in assay [11], in assay [19], in assay [12], in [13] and in assay [14] was “inactive” each time. Moreover, the Potency entry in assay [16] and in assay [17] was “inactive” each time.

As to `C=Cc1cccc(C)c1`, the Potency result in [1], in assay [2], in [20], in [5], in assay [6] and in assay [7] was “inactive” throughout. Further, the Potency entry in [8], in assay [9], in assay [18], in [10], in [11] and in [19] was “inactive” throughout. In addition, the Potency entry in assay [12], in assay [13], in [14], in assay [15], in [16] and in [17] was “inactive” in each case.

(Values after PubChem BioAssay (Tox21).)
